# Screening data as filed in PubChem BioAssay.
# SKKanGAS inh = blocks kanamycin growth of S. pyogenes SKKanGAS strain | BacTiter-Glo, 6 h | inhibition, % at 7.5 µM | 1.3% of 300,000 active;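 active means mean replicate score, as percent of positive control median, at least 50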;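 further: strain carries kanamycin resistance gene driven by streptokinase promoter and grows in 40 µg/ml kanamycin; loss of luminescence reflects streptokinase promoter inhibition or plain growth inhibition; 0% = median of DMSO wells and 100% = positive control at its reference dose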
# PfHsp90 set2 = growth inhibition of yeast expressing Plasmodium Hsp90. S. cerevisiae expressing PfHsp90, BacTiter-Glo ATP, 48 h; yeast lacking PDR1 and PDR3 efflux regulators. inhibition, % at 9.4 µM. 0.32% of 310,000 active;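 active means every replicate shows inhibition above about 80%, whatever the replicate mean, limit read from the data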;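 further: 0% = DMSO neutral controls and 100% = 20 µM radicicol positive controls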
# TIM10 inh = inhibits growth of TIM10 yeast strain | S. cerevisiae TIM10 strain growth, BacTiter-Glo luminescence, 24 h | inhibition, % at 10 µM | 1.4% of 330,000 active | AID 463195;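 active means inhibition of 40% or more at the single tested concentration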;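 further: wild-type TIM10 isogenic control strain grown at permissive 25 °C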
# tim10-1 inh = growth inhibitors of tim10-1 mutant yeast. S. cerevisiae tim10-1 ts strain growth, BacTiter-Glo, 24 h. inhibition, % at 20 µM. 2.2% of 330,000 active;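 active means inhibition of at least 40%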;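 further: mutant grown at 25 °C; 0% = DMSO wells with yeast and 100% = wells holding no yeast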
# tim23-1 inh = tim23-1 yeast growth inhibition; S. cerevisiae tim23-1 growth, BacTiter-Glo luminescence, 24 h; 1.3% of 330,000 active; inhibition, % at 20 µM;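 active means growth inhibition of the mutant yeast at or above 50%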;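 further: temperature-sensitive mutant grown at 25 °C; plate controls were DMSO-treated mutant yeast for no effect and medium wells lacking yeast for full effect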
# NALP3 yeast inh = inhibitors of NALP3 inflammasome in yeast; inhibition, % at 10 µM; Yeast reconstituted NLRP3/ASC/caspase-1, beta-gal luminescence, 24 h; 0.39% of 330,000 active;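 active means inhibition of 50% or more; inactive means inhibition below 50%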;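 further: plate controls were induced DMSO wells for no effect and uninduced yeast grown without galactose for full effect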
# TIM10 conf = TIM10 yeast growth inhibition, confirmed | shares compounds with TIM10 inh | S. cerevisiae tim10 strain growth, BacTiter-Glo luminescence, 24 h | inhibition, % at 10 µM | 63% of 4,600 active;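 active means inhibition of yeast growth at or above a set limit in either of two replicates at 10 µM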;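 further: this counterscreen used the strain with wild-type TIM10; 0% = yeast with DMSO and 100% = medium wells lacking yeast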
# tim23-1 confirm = tim23-1 yeast growth inhibition, confirmed; shares compounds with tim23-1 inh; inhibition, % at 20 µM; S. cerevisiae tim23-1 growth, BacTiter-Glo luminescence, 24 h; 83% of 4,400 active;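 active means inhibition above about 39% in either of two replicate wells at 20 µM, limit read from the data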;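 further: temperature-sensitive tim23-1 mutant grown at 25 °C; 0% = DMSO wells with yeast and 100% = medium wells without yeast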
# Starred values were filed as active, the others as inactive; x = not tested or not shown. An excerpt weighted towards active compounds, which were near 4.6% of everything screened.
SMILES,SKKanGAS inh,PfHsp90 set2,TIM10 inh,tim10-1 inh,tim23-1 inh,NALP3 yeast inh,tim23-1 confirm,others
CCCCn1c(O)c(/C=N/NC(=O)c2ccncc2)c(=O)[nH]c1=O,33,-16,-16,-1,8,-1,x,
NC(Cc1ccc(O)cc1)C(=O)NN=Cc1ccc(N(CCCl)CCCl)cc1 (stereo not drawn),x,-2,x,x,x,x,x,
Clc1cc(Cl)c(-c2cc(Cl)c(Cl)cc2Cl)cc1Cl,x,-1,-1,-19,-22,3,x,
Cc1nc2ccccc2c(=O)n1/N=C/c1cc(Br)cc(Br)c1O,99*,-16,73*,39,83*,12,89*,TIM10 conf=25
Cc1ccc(-c2nn(Cc3ccccc3)cc2C=O)cc1,1,-28,27,18,57*,29,55*,
Cc1ccc(-n2nc(C)c(C3C(C#N)=C(N)Oc4c3c(=O)oc3ccccc43)c2Cl)cc1 (stereo not drawn),119*,x,x,x,x,x,x,
CC12C=CC(=O)CC1CCC1C2CCC2(C)C(O)C(O)CC12 (stereo not drawn),x,16,x,x,x,x,x,
C[C@]12CCC3C(CC[C@H]4C[C@H](O)CC[C@]34C)C1CC(=O)[C@@H]2O (stereo partly drawn),x,-14,-19,-5,22,49,x,
O=C(N/N=C/c1c(O)n(Cc2ccco2)c(=O)[nH]c1=O)c1ccccc1O,68*,38,-3,-6,8,0,x,
CCC(=O)OC(Cc1ccccc1)(c1ccccc1)[C@H](C)CN(C)C (stereo partly drawn),x,x,-7,5,5,10,x,
COCCCn1c(N)c(C(=O)OC(C)COC)c2nc3ccccc3nc21 (stereo not drawn),4,-18,4,-2,20,3,x,
BrCC1C[n+]2c(SCc3ccccc3)nc3sc4c(c3c2O1)CCCC4 (stereo not drawn),-2,6,-23,-14,2,15,x,
CC12CCC(=O)C=C1CC(O)C1C2CCC2(C)C1CCC2(C)O (stereo not drawn),x,-8,x,x,x,x,x,
CCCCCc1nc2c(c(=O)c3ccccc3n2C)c(=O)n1C1CCCCCC1,94*,0,0,-40,70*,36,-34,
O=c1c2ccccc2nc(/C=C/c2ccccc2)n1-c1ccccc1O,18,4,18,25,51*,16,44*,
O=c1[nH]c(=S)n(CCC2=CCCCC2)c(O)c1/C=N/N1CCOCC1,6,x,36,37,52*,11,37*,
Cc1ccccc1-n1c(/C=C/c2ccccn2)nc2ccccc2c1=O,-8,1,7,34,52*,18,43*,
C[C@]12CCC3C(CC[C@@H]4C[C@@H](O)CC[C@]34C)C1CC[C@@H]2O (stereo partly drawn),x,-10,x,x,x,x,x,
CN1CCc2cc3c(c4c2C1Cc1ccccc1-4)OCO3 (stereo not drawn),4,-12,28,33,67*,39,67*,
O=c1[nH]c(O)c(/C=C2\C=NN=C2c2ccccc2)c(=O)[nH]1,-14,x,3,2,13,-10,x,
CC1(C)OC(c2ccccc2)=C/C(=C/C=C2C(=O)NC(=S)NC2=O)O1,-5,x,21,25,57*,15,63*,
O=C1/C(=C/c2ccccc2Cl)N2CCC1CC2,2,-25,23,24,26,11,x,
O=c1[nH]c(=S)n(C2CC2)c(O)c1/C=N/Nc1ccccc1,6,-17,-31,-24,9,20,x,
COc1cc(-n2c(=S)[nH]c3ccccc3c2=O)c(Cl)cc1Cl,1,x,23,25,52*,19,38,
O=S(=O)(NC1CCCCCCC1)OCC(Cl)(Cl)Cl,6,x,26,27,50*,40,59*,
